Among all 13,000 compounds or so, about 3,200 (25%) showed an effect of 50% or more. Some of the results follow.

As usually defined, the % Inhibition is the change of the read-out against control, counted positive when it falls.

In this experiment the test system is P. falciparum stage V gametocytes. On the set-up: BacTiter-Glo ATP luminescence viability of purified stage V gametocytes in 384-well plates, per cent inhibition versus DMSO. As to conditions: 48 h, 5 µM; inhibitor.
For `O=C(NCCC1CCN(CCc2c[nH]c3ccccc23)CC1)Nc1ccc(Cl)c(Cl)c1` [TCMDC-139151], the “% Inhibition” value is recorded as 31.54%.

As to `COc1cc2c(cc1C(F)(F)F)N(C(=O)Nc1cc(Br)cc(-c3cccnc3)c1)CC2` [TCMDC-139024], the “% Inhibition” value was 0.01985%. As for `COc1ccc2[nH]cc(C3CC4CCC(C3)N4CCC3CCN(C(=O)/C=C/c4ccc(Cl)c(Cl)c4)CC3)c2c1` (centres unmarked) [TCMDC-139670], the figure is 106%. Consider `COc1ccc2nc(C)cc(NC3Cc4ccccc4C3)c2c1.Cl` [TCMDC-138978], for which the “% Inhibition” value is 40.25%. The result for `COc1ccc2nccc(NC(=O)OC3CCC(NCc4ccc5c(n4)NC(=O)CS5)CC3)c2c1` (centres unmarked) [TCMDC-141555] reads -20.26%; that for `COC(=O)/C=C/c1ccc(CC(C)NCC(O)c2cccc(Cl)c2)cc1` (stereo not drawn) [TCMDC-131433], -3.295%. The result for `O=C(/C=C/c1ccc(Cl)c(Cl)c1)NCCCCCN1CCC(NC(=O)Nc2cccc(Cl)c2)CC1` [TCMDC-135711] reads 59.36%; that for `CCCNCc1ccc(-c2ccc(CN(CCOC)C(=O)c3ccc([N+](=O)[O-])c(C)c3)cc2)nc1` [TCMDC-141544], 54.62%; that for `O=C(NCc1ccc(F)cc1)Nc1ccc(-c2cccc(-c3nc4ccc(C(F)(F)F)cc4[nH]3)c2)cc1` [TCMDC-133298], -50.83%. With `CS(=O)(=O)CCNCc1cccc(-c2cc3nccc(Nc4ccc(Oc5ccccc5)cc4)c3cc2Cl)c1` [TCMDC-138462], the “% Inhibition” value was -8.797%. The result for `CN(c1cc(NC(=O)c2ccccc2)ccn1)C1CCN(Cc2cccc(F)c2)CC1` [TCMDC-135011] reads 9.307%.

For the compound `CCn1c(-c2nonc2N)nc2c(-c3cccc(Cl)c3)ncc(OCCCNCc3cnc(C)nc3N)c21` [TCMDC-135956], the “% Inhibition” value turned out to be 99.17%. The result for `CC(CN(C)C)C(=O)Nc1ccc(-c2ccc(-c3nc4ccccc4[nH]3)cc2)cc1` (centres unmarked) [TCMDC-137108] reads 88.79%; that for `Cc1cccc2[nH]c(-c3ccc(-c4cccc(NC(=O)NCc5cccc(F)c5)c4)cc3)nc12` [TCMDC-133295], 32.47%; that for `CC(C)COc1ccc(Cl)cc1Cc1nc(-c2nc3ccc(CN4CCN(C)CC4)cc3[nH]2)co1` [TCMDC-136812], 12.89%. The result for `Cc1ccc(F)c(OCC2CCN(c3ccc(C(=O)NC4CC4)cn3)CC2)c1` [TCMDC-134037] reads 41.12%; that for `COc1ccc2nccc(NN=Cc3ccncc3)c2c1` [TCMDC-142033], 25.13%; that for `O=C(/C=C/c1ccc(Cl)c(Cl)c1)NCCCCCN1C2CCC1CC(c1c[nH]c3ccccc13)C2` (centres unmarked) [TCMDC-139239], -9.344%. As for `CC(C)(CNCc1ccc(C(F)(F)F)cc1)c1nc(-c2ccc(Cl)c(O)c2)c(-c2ccncc2)[nH]1` [TCMDC-140689], the “% Inhibition” value is 22.22%. Consider `O=C(Cc1ccc(-c2ccccc2)cc1)N[C@H]1CCN(Cc2ccc(OCCCN3CCCCC3)cc2)C1` [TCMDC-141776], for which the “% Inhibition” value turned out to be 70.4%. As for `O=C(CSc1ccc(Cl)cc1)NC1CCC(CN2CCC(c3c[nH]c4ccccc34)CC2)CC1` (stereo not drawn) [TCMDC-139953], the “% Inhibition” value is recorded as -2.163%. The result for `NC(N)=NN=Cc1c2ccccc2c(Cl)c2ccc(Cl)cc12` [TCMDC-137911] reads 98.76%.

For `CN(C)CCCOc1cccc(NC(=O)Nc2ccc(-c3ccccc3)cc2)c1` [TCMDC-139539], the “% Inhibition” value was determined as -65.39%. For `CS(=O)(=O)N1CC2(CCN(CCC(NC(=O)Nc3ccccc3)c3ccc(Cl)c(Cl)c3)CC2)c2ccccc21` (centres unmarked) [TCMDC-141766], the “% Inhibition” value is reported as 12.26%. As to `CS(=O)(=O)c1cccc(-c2cnc(N)c3cc(-c4ccc(F)cc4)ccc23)c1` [TCMDC-134492], the “% Inhibition” value came to 11.87%. On to `O=C(CCc1cnc[nH]1)Nc1cccc(-c2cccc(-c3nc4ccccc4[nH]3)c2)c1` [TCMDC-132151], for which the “% Inhibition” value is 78.34%. `CCCCCCCN1CCC(CCNc2ccnc3ccc(OC)cc23)CC1` [TCMDC-139197]: the “% Inhibition” value was 97.49%. As to `O[C@H]1[C@H](OCc2ccc(-c3ccccc3)cc2)CC[C@@H]1N1CCCCC1` [TCMDC-132078], the “% Inhibition” value came to -8.021%.

Consider `OCCN1CCN(Cc2ccc(-c3ccc(-c4nc5ccc(C(F)(F)F)cc5[nH]4)s3)cc2)CC1` [TCMDC-133034], for which the “% Inhibition” value is 6.44%. Regarding `Cc1[nH]c(C)c(-c2ccc(OCc3cc(C(F)(F)F)cc(C(F)(F)F)c3)nc2)c(=O)c1Br` [TCMDC-135815], the “% Inhibition” value came to 65.31%. Regarding `O=C(Nc1cccc(-c2nn3ccccc3c2-c2ccnc(Nc3ccc(C(=O)N4CCOCC4)cc3)n2)c1)c1c(F)cccc1F` [TCMDC-135910], the “% Inhibition” value was -23.59%. As for `CN(C)C(C)(C)CN(Cc1ccc(-c2ccc(C(F)(F)F)cc2)cc1)C(=O)Cn1c(CCc2cccc(F)c2F)nc(=O)c2ccccc21` [TCMDC-141050], the figure is 88.12%.

For `NC1=NC(Cc2ccccc2)N(c2ccc(Cl)cc2)C(N)=N1` (stereo not drawn) [TCMDC-131291], the “% Inhibition” value is listed as 0.2754%. Take `O=C(NCCCCN1CCC2c3cccc(O)c3CCC21)c1ccc(-c2ccccc2)cc1` (stereo not drawn) [TCMDC-139086]: the “% Inhibition” value is reported as 3.232%. For the compound `CCOc1cc(C(=O)NC2CCN(Cc3ccccc3)C2)ccc1-c1nc2ccc(Cl)cc2[nH]1` (stereo not drawn) [TCMDC-140911], the “% Inhibition” value was -5.376%. In the case of `COc1cc2c(c(Cl)c1OC)CCN(Cc1ccccc1)CC2c1ccc(C(N)=O)cc1` (centres unmarked) [TCMDC-132074], the “% Inhibition” value is reported as 48.86%. On to `Cc1cc(F)ccc1-c1nc(NCCCNCCc2ccccc2)nc2c1ccc(=O)n2-c1c(F)cccc1F` [TCMDC-141804], for which the “% Inhibition” value was found to be 83.84%. Take `COc1ccc(CNCc2cccc(-c3csc(-c4nc5ccccc5[nH]4)c3)c2)cc1` [TCMDC-132734]: the “% Inhibition” value is listed as -55.02%. For the compound `O=C(NCc1cccnc1)C(c1cc2ccccc2o1)N1CCN(C(c2ccccc2)c2ccccc2)CC1` (stereo not drawn) [TCMDC-141023], the “% Inhibition” value was 15.45%. The result for `FC(F)(F)c1ccc2nc(-c3ccc(-c4cccc(CN5CCN(CCN6CCOCC6)CC5)c4)cc3)[nH]c2c1` [TCMDC-133943] reads -11.41%; that for `Cc1cc(CNCCCCCCNCc2cccc([N+](=O)[O-])c2)ccc1O` [TCMDC-140413], 32.63%; that for `COc1ccc(C2CC(c3cccs3)=NN2C(=O)c2ccccc2)cc1OC` (stereo not drawn) [TCMDC-123755], -49.1%. In the case of `CCCNCc1ccc(-c2ccc(CN(C(=O)c3nn(-c4ccccc4)nc3C)C3CCOCC3)cc2)nc1` [TCMDC-141547], the “% Inhibition” value is given as 9.201%. The result for `COc1ccccc1CCN1CCC(CN(C)Cc2ccc(O)c(Cl)c2)CC1` [TCMDC-124611] reads 14.29%.
